Shown are actives, neighbours in structure and some others; about 5% of the full set was active somewhere.
LmPK inh – inhibitors of Leishmania mexicana pyruvate kinase | Q27686 | purified LmPK, Kinase-Glo ATP luminescence, 1 h | Potency, µM (titrated, usually from 57.5 µM), for inactives: at the highest dose activity change, negative = inhibition, hits mostly inhibitors | actives 0.37% (n = 290,000); further: potency means the concentration at half of the fitted maximal effect
Target sequence (Q27686 whole entry, looked up): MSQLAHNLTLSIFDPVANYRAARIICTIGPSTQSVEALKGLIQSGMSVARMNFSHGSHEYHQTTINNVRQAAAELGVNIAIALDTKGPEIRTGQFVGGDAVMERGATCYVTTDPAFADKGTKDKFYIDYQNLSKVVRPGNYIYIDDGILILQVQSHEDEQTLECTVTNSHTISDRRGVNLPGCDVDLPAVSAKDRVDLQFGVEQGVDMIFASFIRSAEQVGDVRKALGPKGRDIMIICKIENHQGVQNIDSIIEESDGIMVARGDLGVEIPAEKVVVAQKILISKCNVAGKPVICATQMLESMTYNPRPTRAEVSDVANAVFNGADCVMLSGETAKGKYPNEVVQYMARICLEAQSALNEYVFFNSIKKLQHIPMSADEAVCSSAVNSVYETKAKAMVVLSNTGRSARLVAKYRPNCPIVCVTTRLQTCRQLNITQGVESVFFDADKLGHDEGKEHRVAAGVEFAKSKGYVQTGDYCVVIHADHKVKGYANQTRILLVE
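In 50 mM imidazole pH 7.2 with 7 mM MgCl2, LmPK (0.1 nM) turned over PEP (0.5 mM) and ADP (0.1 mM) for 1 h at room temperature. Luciferase read-out of ATP.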
HCMV inh – blocks human cytomegalovirus replication; HFF cells, HCMV-luciferase reporter, 72 h; hits give low values; activity change, negative = inhibition, % at 57.5 µM; actives 4.5% (n = 410,000); AID 1259415; in the data active means activity change below about -60%; inconclusive means no clear call, values can overlap the other calls; inactive means above about -39%
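Steps: HFFs plated, 16 h 37C; compounds added; HCMV-luciferase added to MOI 1 PFU/cell; 72 h 37C; OneGlo reagent, 5 min room temperature; luminescence read, normalized to controls.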
VACV Venus inh – vaccinia inhibition (Venus reporter). Potency, µM (top dose mostly 36.5 µM), inactives show at the highest dose activity change, negative = inhibition, hits mostly inhibitors. AID 720580. Vaccinia virus Venus reporter expression, fluorescence. actives 0.46% (n = 330,000); calls by dose curve; tested in A549 cells; further: potency means the concentration at half of the fitted maximal effect; nearly all actives have a fitted effect of over 30% in size
Tb PYK inh – blocks Trypanosoma brucei pyruvate kinase. Q57TT1. Potency, µM (doses to about 76.8 µM), for the others: at the top dose activity, negative = inhibition, usual class: inhibitors. TbPYK enzyme, Kinase-Glo Plus ATP luminescence, 45 min. actives 0.12% (n = 410,000); further: potency means the concentration at half of the fitted maximal effect; nearly all actives have a fitted effect of over 50% in size
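Quantitative HTS: titrated library compounds versus trypanosomal pyruvate kinase in TEA buffer (pH 7.2) containing KCl, MgCl2, BSA and Tween-20. Reactions were initiated with ADP, 130 uM final. Kinase-Glo Plus luminescence was read after 45 min at RT.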
VACV mCherry inh – inhibitors of vaccinia virus infection (mCherry reporter signal) | Potency, µM (titrated, usually from 36.5 µM), inactives show at the highest dose activity change, negative = inhibition, most hits filed as inhibitors | actives 0.63% (n = 310,000) | AID 720579 | Vaccinia virus mCherry reporter infection, fluorescence; calls by dose curve; tested in A549 cells; further: potency means the concentration at half of the fitted maximal effect; nearly all actives have a fitted effect of over 35% in size
* = called active by the depositor; ! = repeats disagree; [ ] = dose if it differs, or a comment. Unless noted, the call rests on the fitted dose curve; in most records, active means well fitted curve in the direction sought with a large enough effect; inconclusive means small, poorly fitted or top-dose-only effect, or another doubt; inactive means no such curve, though single readings can be large; an effect the other way counts as inactive or inconclusive. On the % scale 0 is the no-effect control and ±100 the full control effect.

Results for Cc1cc[n+](-c2[nH]c(=O)sc2/C=N/NC([S-])=Nc2ccccc2)cc1 ?
LmPK inh: 0.9%; HCMV inh: -61.2*; VACV Venus inh: -7.7%; Tb PYK inh: -24.3%; VACV mCherry inh: -6.9%

Results for CSCC(C)N1CCC(n2nccc2NC(=O)CCc2ccccc2)CC1 (stereo not given) ?
LmPK inh: -9.4%; HCMV inh: 15.5; Tb PYK inh: 0.0%

Results for COc1ccc(C(=O)N2CCC3(CCN(C(=O)Nc4cccc(F)c4)CC3)CC2)cc1 ?
Tb PYK inh: -5.8%

Results for CCCCCCC[n+]1ccc(-c2cc[n+](CCCCCCC)cc2)cc1 ?
LmPK inh: -2.7%; HCMV inh: -100.9*; VACV Venus inh: inconclusive; Tb PYK inh: -5.4%; VACV mCherry inh: inconclusive

Results for CN1CCN(C(=S)c2ccc(N(C)C)cc2)CC1 ?
LmPK inh: -8.3%; HCMV inh: -108.2*; Tb PYK inh: inconclusive

Results for COc1ccc(S(=O)(=O)N(CC(=O)Nc2ccc(S(=O)(=O)N3CCOCC3)cc2)c2ccccc2)cc1 ?
LmPK inh: -2.7%; HCMV inh: -85.0*; VACV Venus inh: -17.0%; Tb PYK inh: -8.0%; VACV mCherry inh: -6.0%

How did Cn1c(=O)c2c(nc(Br)n2C/C=N/NC(N)=S)n(C)c1=O do in these assays?
LmPK inh: -2.6%; HCMV inh: -84.0*; VACV Venus inh: -29.2%; Tb PYK inh: -9.4%; VACV mCherry inh: -17.7%

What do the screens show for `CCn1cc(C(=O)O)c(=O)c2cc(F)c(N3CCN(C(=S)NC(=O)c4ccccc4F)CC3)cc21`?
LmPK inh: -22.0%; HCMV inh: 0.0; VACV Venus inh: -11.8%; Tb PYK inh: -27.9%; VACV mCherry inh: 0.0%

What do the screens show for `CC(c1ccccc1)N(NC(=O)C(O)(c1ccccc1)c1ccccc1)C(=O)c1ccccc1` (stereo not given)?
LmPK inh: 1.5%; HCMV inh: -74.2*; VACV Venus inh: -9.3%; Tb PYK inh: -12.8%; VACV mCherry inh: -15.0%

What do the screens show for `Fc1ccc(-c2csc3[n+]2CCS3)cc1`?
LmPK inh: 8.4%; HCMV inh: -1.6; Tb PYK inh: 1.3%

Results for COc1c(C=NNC(N)=O)c(OC)c(OC)c2c1CCO2 ?
HCMV inh: 0.9; VACV Venus inh: 8.1%; Tb PYK inh: 1.3%; VACV mCherry inh: -8.5%

Results for O=S1(=O)CCO[C@H]2CCCC[C@@H]2N1Cc1ccc(Cl)cc1 ?
VACV Venus inh: inconclusive; VACV mCherry inh: 10µM*

How did COC(=O)Cc1ccc(NC(=S)N2CCN(c3cccc(O)c3)CC2)cc1 do in these assays?
LmPK inh: 1.6%; HCMV inh: -63.9*; VACV Venus inh: -8.0%; Tb PYK inh: -4.7%; VACV mCherry inh: -10.7%

Results for S=C1NC[C@H](Cc2ccccc2)N1CC1CCN(CCCC2CCCCC2)CC1 ?
HCMV inh: -104.8*

How did COc1ccc(CCNC(=O)C(=O)Nc2ccc(C)c(C)c2)cc1OC do in these assays?
HCMV inh: 44.1; VACV Venus inh: -2.7%; Tb PYK inh: 4.4%; VACV mCherry inh: -13.0%

Results for CCOC(=O)c1cc(S(=O)(=O)N2CCN(c3ccc(OC)cc3)CC2)[nH]n1 ?
HCMV inh: -112.3*; VACV Venus inh: -7.9%; Tb PYK inh: -4.2%; VACV mCherry inh: -11.8%

What do the screens show for `c1ccc(C2CC(c3cccs3)n3nnnc3N2)cc1` (stereo not given)?
LmPK inh: 4.5%; HCMV inh: 23.6; VACV Venus inh: 8.4%; Tb PYK inh: 0.8%; VACV mCherry inh: -1.2%

Results for COc1ccc(-c2cc(CNc3nc(NC(C)C)nc4cc(-c5ccccc5)sc34)on2)cc1 ?
HCMV inh: -99.0*; VACV Venus inh: inconclusive; Tb PYK inh: 3.6%; VACV mCherry inh: inconclusive

What do the screens show for `CCc1ccc2nc(NC(=O)c3cc(C)on3)sc2c1`?
LmPK inh: 0.3%; HCMV inh: 102.0; VACV Venus inh: -36.6%; Tb PYK inh: -13.7%

Results for COC(=O)c1ccc(C2c3c(oc4ccc(C)cc4c3=O)C(=O)N2Cc2ccc3c(c2)OCO3)cc1 (stereo not given) ?
HCMV inh: -109.5*; VACV Venus inh: -2.1%; Tb PYK inh: -5.5%; VACV mCherry inh: -6.4%

What do the screens show for `CN1C2CCC1CC(NC(=O)c1cc(S(=O)(=O)N(C)C)c(Cl)cc1Cl)C2` (stereo not given)?
HCMV inh: 27.2; Tb PYK inh: -1.8%

How did N#Cc1ccc2sn(-c3ccccc3)c(=O)c2c1 do in these assays?
HCMV inh: 30.8; VACV Venus inh: -23.3%; Tb PYK inh: 3.98µM*; VACV mCherry inh: inconclusive

Results for Cc1nonc1C(=O)N/N=C/c1cccc(O)c1 ?
LmPK inh: 14.1µM*; HCMV inh: 6.5; VACV Venus inh: -4.7%; Tb PYK inh: -26.4%; VACV mCherry inh: -9.3%

How did COc1ccc(CNC(=O)C2CCCN(c3nnc(C)c4c(C)n(-c5ccc(C)cc5)nc34)C2)cc1 (stereo not given) do in these assays?
HCMV inh: -23.9; VACV Venus inh: inconclusive; Tb PYK inh: -10.8%; VACV mCherry inh: inconclusive

What do the screens show for `O=C(c1ccccc1)N1CCC(c2nc(-c3ccc(S(=O)(=O)NCC4CCCO4)cc3)no2)CC1` (stereo not given)?
LmPK inh: 5.3%; HCMV inh: -89.5*; VACV Venus inh: inconclusive; Tb PYK inh: -8.2%; VACV mCherry inh: inconclusive

Results for Clc1ccccc1CSc1nnc(/C=C/c2ccccc2)o1 ?
LmPK inh: 5.3%; HCMV inh: 45.3; VACV Venus inh: -20.3%; Tb PYK inh: 1.5%

Results for N[C@@H](CO)c1nnc([C@H](CCC(=O)O)NC(=O)C2CCNCC2)o1 ?
LmPK inh: -1.7%; HCMV inh: -1.7; VACV Venus inh: -7.0%; Tb PYK inh: 2.4%; VACV mCherry inh: inactive

How did Cc1cc(C(=O)N2CCCC(N3CCN(Cc4ccc5c(c4)OCO5)CC3)C2)n[nH]1 (stereo not given) do in these assays?
LmPK inh: -2.4%; HCMV inh: -33.6; VACV Venus inh: -4.0%; Tb PYK inh: -0.2%; VACV mCherry inh: -18.2%

How did O=C(CCNC(=O)OCC1c2ccccc2-c2ccccc21)NOCc1ccccc1 do in these assays?
HCMV inh: -77.0*; VACV Venus inh: 0.0%; Tb PYK inh: -0.2%; VACV mCherry inh: inactive

What do the screens show for `Cc1ccc(-n2c(C)nn(Cc3ccc([N+](=O)[O-])cc3)c2=O)cc1`?
LmPK inh: 0.5%; HCMV inh: -82.4*; VACV Venus inh: -21.9%; Tb PYK inh: 0.3%; VACV mCherry inh: inconclusive

Results for Cc1nn(Cc2ccccc2)c(Cl)c1/C=N/NC(=O)c1cccnc1 ?
LmPK inh: -3.8%; HCMV inh: inconclusive; VACV Venus inh: -6.8%; Tb PYK inh: -5.5%; VACV mCherry inh: inactive
